According to the supplement of paper PMC10849652:
The full data set covers some 7,900 targets. This sample favours those with a hit. About 0.6% of all pairs of compound and target were hits.

How the values were obtained:
Test in all cases: log2 fold change, soluble protein after heating vs DMSO (PISA); higher = thermal stabilisation; K562 cells, 10 uM, 30 min; active = over 0.2 and 3.5 SD of the protein, either way, in both replicates (recomputed)
erlotinib = compound: C#Cc1cccc(Nc2ncnc3cc(OCCOC)c(OCCOC)cc23)c1 [erlotinib]
Method in brief: (§1)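 Quantification of soluble protein used TMTpro 16plex LC-MS/MS, with channel sums equalised. Samples were the supernatant after 21,000xg for 90 min of pooled aliquots from K562 cells (2×10^6 cells/mL) treated with 10 μM compound for 30 min, heated for 3 min over 48°C-58°C, and extracted in PBS with 0.5% NP-40 at 4°C. Values, from duplicates, describe thermal stability against control samples on a log2 fold-change scale.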

[1] = compound: C/C(=N\NC(=O)C1=CC(=CC=C1)S(=O)(=O)N2CCOCC2)/C3=C(C=CC(=C3)Cl)O
Method in brief: as §1

[2] = compound: C1=CC(=C(C=C1Cl)C2=NC3=NC=CN=C3C(=N2)NC4=CC=NC=C4)F
Method in brief: as §1

[3] = compound: C1=CC(=CC=C1C2=NC3=C(N2)C=C(C=C3)C(=O)N)OC4=CC=C(C=C4)Cl
Method in brief: as §1

[4] = compound: C1=CC2=C(C=CC(=C2)/C=C\3/C(=O)NC(=NCC4=CC=CS4)S3)N=C1
Method in brief: as §1

[5] = compound: C1=CC2=NC=CN=C2C=C1/C=C/3\C(=O)NC(=O)S3
Method in brief: as §1

[6] = compound: C1=CC=C(C=C1)C2=NC(=C(N2)C3=CC=NC=C3)C4=CC(=C(C=C4)Cl)O
Method in brief: as §1

[7] = compound: C1=CC=C2C(=C1)C3=NNC4=CC=CC(=C43)C2=O
Method in brief: as §1

[8] = compound: C1CCN(C1)C(=O)NC2=CC=CC(=C2)NC3=NC=C(C(=N3)NCCC4=CN=CN4)Br
Method in brief: as §1

[9] = compound: C1CN(CCC1(CC2=CC=C(C=C2)Cl)N)C3=NC=NC4=C3C=CN4
Method in brief: as §1

Measured: log2 fold change

GCSH (UniProt P23434)
UniProt P23434, sequence (P23434 whole entry, looked up): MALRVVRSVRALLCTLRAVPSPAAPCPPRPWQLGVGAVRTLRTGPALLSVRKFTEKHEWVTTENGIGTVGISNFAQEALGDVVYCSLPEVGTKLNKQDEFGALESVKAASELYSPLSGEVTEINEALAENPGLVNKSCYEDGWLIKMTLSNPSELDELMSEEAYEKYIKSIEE
inactive: erlotinib -0.072 | [1] -0.023 | [2] 0.253 | [3] 0.061 | [4] -0.036 | [5] 0.067 | [6] -0.038 | [7] -0.007 | [8] -0.017 | [9] -0.025

GCC2 (UniProt Q8IWJ2)
UniProt Q8IWJ2, sequence (Q8IWJ2 whole entry, looked up): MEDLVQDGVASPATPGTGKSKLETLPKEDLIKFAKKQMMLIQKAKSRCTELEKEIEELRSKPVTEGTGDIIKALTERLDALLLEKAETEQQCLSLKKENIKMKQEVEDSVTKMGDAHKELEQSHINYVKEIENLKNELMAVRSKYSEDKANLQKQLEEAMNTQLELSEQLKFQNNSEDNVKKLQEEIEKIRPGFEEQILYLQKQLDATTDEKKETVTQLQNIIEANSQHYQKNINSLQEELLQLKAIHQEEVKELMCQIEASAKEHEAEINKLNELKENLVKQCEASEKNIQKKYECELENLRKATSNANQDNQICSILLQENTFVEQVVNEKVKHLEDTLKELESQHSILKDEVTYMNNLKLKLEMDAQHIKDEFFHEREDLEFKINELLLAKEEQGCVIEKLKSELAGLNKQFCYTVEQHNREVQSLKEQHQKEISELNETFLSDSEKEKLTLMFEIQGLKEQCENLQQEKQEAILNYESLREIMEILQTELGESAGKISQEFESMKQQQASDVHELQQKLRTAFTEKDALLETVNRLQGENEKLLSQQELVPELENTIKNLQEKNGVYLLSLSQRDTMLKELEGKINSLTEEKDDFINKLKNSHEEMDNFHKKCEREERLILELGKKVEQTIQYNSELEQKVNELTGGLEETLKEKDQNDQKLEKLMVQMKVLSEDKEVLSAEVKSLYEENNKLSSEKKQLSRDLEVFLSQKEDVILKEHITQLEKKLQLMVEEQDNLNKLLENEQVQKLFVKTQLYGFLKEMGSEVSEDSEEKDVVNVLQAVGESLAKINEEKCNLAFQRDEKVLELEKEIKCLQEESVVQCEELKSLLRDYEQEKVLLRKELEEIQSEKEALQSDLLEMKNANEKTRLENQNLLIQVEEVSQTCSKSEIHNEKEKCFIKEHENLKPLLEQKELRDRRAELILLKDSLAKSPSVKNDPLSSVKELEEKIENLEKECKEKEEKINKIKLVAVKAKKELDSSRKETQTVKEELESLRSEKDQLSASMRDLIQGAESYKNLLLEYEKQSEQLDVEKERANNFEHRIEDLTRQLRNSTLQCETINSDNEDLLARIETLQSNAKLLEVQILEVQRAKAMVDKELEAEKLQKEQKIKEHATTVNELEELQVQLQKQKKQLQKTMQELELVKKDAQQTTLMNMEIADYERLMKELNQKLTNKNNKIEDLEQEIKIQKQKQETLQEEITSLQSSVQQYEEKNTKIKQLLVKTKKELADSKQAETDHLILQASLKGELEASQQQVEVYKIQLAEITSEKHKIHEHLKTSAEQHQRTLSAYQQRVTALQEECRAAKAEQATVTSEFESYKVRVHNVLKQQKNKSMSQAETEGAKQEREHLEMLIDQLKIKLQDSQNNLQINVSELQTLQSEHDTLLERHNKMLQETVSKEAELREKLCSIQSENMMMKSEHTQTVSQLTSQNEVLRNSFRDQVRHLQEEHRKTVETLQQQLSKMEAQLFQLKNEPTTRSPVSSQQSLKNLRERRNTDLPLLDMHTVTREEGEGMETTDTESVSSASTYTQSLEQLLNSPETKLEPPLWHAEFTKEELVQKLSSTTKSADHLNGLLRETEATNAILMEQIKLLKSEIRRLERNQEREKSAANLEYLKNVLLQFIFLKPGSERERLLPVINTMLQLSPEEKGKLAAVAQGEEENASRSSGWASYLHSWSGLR
inactive: erlotinib -0.062 | [1] 0 | [2] -0.155 | [3] -0.017 | [4] -0.076 | [5] 0.034 | [6] -0.032 | [7] -0.021 | [8] -0.054 | [9] -0.154

GTF2A2 (UniProt P52657)
UniProt P52657, sequence (P52657 whole entry, looked up): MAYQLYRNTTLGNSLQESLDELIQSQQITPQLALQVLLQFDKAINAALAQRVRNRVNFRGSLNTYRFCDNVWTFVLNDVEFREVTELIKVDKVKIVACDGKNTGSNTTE
inactive: erlotinib -0.057 | [1] 0.048 | [2] 0.089 | [3] -0.005 | [4] 0.132 | [5] 0.038 | [6] -0.002 | [7] -0.02 | [8] 0.008 | [9] 0.07

FHOD1 (UniProt Q9Y613)
inactive: erlotinib -0.002 | [1] -0.259 | [2] -0.337 | [3] -0.059 | [4] 0.059 | [5] 0.146 | [6] -0.034 | [7] -0.007

GDE1 (UniProt Q9NZC3)
UniProt Q9NZC3, sequence (Q9NZC3 whole entry, looked up): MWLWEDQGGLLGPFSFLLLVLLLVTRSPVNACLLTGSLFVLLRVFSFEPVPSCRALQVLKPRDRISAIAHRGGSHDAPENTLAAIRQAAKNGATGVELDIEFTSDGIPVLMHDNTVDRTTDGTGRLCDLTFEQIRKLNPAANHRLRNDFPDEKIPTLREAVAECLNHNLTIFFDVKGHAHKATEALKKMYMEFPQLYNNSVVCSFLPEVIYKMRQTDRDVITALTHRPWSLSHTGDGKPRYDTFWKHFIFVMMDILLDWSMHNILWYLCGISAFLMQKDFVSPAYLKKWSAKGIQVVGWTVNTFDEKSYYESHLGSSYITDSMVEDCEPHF
inactive: erlotinib 0.014 | [1] 0.065 | [2] 0.055 | [3] 0.019 | [4] -0.047 | [5] 0.05 | [6] -0.029 | [7] -0.023 | [8] 0.003 | [9] 0.13

HIP1 (UniProt O00291)
UniProt O00291, sequence (O00291 whole entry, looked up): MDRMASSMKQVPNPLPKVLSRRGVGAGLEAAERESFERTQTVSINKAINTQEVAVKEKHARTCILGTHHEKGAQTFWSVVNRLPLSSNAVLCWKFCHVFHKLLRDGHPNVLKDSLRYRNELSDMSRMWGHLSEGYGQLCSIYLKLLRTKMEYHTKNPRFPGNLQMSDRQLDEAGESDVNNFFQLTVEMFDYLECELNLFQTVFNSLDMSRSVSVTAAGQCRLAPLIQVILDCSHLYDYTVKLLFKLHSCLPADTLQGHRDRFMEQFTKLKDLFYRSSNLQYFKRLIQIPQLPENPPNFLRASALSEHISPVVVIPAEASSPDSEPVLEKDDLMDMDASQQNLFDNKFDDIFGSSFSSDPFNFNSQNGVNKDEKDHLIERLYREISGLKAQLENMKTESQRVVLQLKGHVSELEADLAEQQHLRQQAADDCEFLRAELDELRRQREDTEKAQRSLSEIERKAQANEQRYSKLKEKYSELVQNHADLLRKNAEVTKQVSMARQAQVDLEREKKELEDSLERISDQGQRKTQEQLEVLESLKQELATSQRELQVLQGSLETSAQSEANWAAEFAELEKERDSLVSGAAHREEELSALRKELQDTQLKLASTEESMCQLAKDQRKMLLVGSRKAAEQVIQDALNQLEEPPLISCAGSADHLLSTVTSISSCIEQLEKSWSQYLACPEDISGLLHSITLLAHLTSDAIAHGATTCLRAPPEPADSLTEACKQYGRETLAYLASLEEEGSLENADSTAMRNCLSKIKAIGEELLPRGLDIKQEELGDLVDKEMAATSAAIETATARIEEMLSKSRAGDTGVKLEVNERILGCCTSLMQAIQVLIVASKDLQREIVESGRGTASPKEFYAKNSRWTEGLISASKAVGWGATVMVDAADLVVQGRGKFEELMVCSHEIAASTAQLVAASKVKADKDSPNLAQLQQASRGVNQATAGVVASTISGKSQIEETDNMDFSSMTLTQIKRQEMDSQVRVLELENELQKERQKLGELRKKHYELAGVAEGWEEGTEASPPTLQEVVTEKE
inactive: erlotinib 0.018 | [1] 0.033 | [2] 0.046 | [3] -0.004 | [4] 0.018 | [5] -0.056 | [6] 0.011 | [7] -0.166 | [8] -0.209 | [9] 0.09

GYG1 (UniProt P46976)
inactive: erlotinib -0.064 | [1] 0.016 | [2] -0.23 | [3] 0.005 | [4] 0.089 | [5] -0.039 | [6] -0.109 | [7] 0.083 | [8] -0.075 | [9] -0.027

HEXB (UniProt P07686)
UniProt P07686, sequence (P07686 whole entry, looked up): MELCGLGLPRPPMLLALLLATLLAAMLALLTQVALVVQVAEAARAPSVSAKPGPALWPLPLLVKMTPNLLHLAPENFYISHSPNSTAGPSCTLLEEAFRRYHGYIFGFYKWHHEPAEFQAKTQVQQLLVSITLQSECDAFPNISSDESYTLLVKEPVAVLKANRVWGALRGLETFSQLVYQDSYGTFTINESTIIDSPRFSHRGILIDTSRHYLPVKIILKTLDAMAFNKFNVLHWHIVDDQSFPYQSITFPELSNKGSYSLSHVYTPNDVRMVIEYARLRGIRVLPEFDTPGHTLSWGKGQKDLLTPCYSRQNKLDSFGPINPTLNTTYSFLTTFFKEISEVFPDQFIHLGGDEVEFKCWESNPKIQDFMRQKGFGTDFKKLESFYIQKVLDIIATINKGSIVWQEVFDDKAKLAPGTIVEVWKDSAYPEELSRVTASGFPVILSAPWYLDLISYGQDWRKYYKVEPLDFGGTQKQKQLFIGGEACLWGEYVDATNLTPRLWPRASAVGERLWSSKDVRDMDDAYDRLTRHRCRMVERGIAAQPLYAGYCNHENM
inactive: erlotinib -0.004 | [1] 0.002 | [2] 0.01 | [3] 0.003 | [4] -0.002 | [5] 0.017 | [6] 0.017 | [7] -0.01 | [8] 0.008 | [9] 0.026

HDGFL2 (UniProt Q7Z4V5)
inactive: erlotinib 0.002 | [1] 0.001 | [2] 0.042 | [3] -0.006 | [4] -0.046 | [5] 0.048 | [6] -0.01 | [7] -0.046 | [8] 0.033 | [9] 0.057

GNG5 (UniProt P63218)
active: [2] 0.436
inactive: erlotinib -0.07 | [1] 0.01 | [3] 0.089 | [4] 0.031 | [5] -0.001 | [6] 0.072 | [7] 0.038 | [8] -0.037 | [9] -0.044

GTF3C5 isoform 3 (UniProt Q9Y5Q8)
UniProt Q9Y5Q8, sequence (Q9Y5Q8 whole entry, looked up): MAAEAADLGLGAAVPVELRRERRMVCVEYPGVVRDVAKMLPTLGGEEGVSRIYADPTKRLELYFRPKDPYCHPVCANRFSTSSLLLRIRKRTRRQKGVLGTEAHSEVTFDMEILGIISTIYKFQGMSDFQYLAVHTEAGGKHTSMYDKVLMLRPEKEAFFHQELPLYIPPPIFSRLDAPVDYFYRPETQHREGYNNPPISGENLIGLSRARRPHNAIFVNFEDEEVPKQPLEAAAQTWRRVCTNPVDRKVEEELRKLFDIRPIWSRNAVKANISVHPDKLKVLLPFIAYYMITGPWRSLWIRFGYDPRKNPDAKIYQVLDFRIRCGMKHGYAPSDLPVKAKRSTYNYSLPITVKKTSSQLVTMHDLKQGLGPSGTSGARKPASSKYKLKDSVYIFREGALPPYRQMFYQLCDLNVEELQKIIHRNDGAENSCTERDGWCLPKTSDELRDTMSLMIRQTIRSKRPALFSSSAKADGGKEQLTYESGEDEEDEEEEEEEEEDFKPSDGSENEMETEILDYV
active: [4] -0.413
inactive: erlotinib 0.085 | [1] 0.293 | [2] -0.078 | [3] -0.049 | [5] -0.056 | [6] -0.089 | [7] 0.079 | [8] -0.067 | [9] -0.038

FKBP7 (UniProt Q9Y680)
UniProt Q9Y680, sequence (Q9Y680 whole entry, looked up): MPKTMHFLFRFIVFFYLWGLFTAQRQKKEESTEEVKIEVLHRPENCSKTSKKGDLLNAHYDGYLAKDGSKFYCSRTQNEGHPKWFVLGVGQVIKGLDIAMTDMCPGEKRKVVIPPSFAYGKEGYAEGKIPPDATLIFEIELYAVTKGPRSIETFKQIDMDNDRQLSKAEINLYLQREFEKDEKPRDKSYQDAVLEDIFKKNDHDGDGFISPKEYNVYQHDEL
inactive: erlotinib -0.027 | [1] -0.027 | [2] 0.005 | [3] 0.037 | [4] 0 | [5] 0.081 | [6] -0.037 | [7] -0.042 | [8] 0.039 | [9] 0.048

GLS isoform 3 (UniProt O94925)
inactive: erlotinib 0.09 | [1] 0.156 | [2] -0.041 | [3] -0.094 | [4] 0.027 | [5] 0.004 | [6] 0 | [7] -0.082 | [8] -0.11 | [9] -0.12

IFITM3 (UniProt Q01628)
UniProt Q01628, sequence (Q01628 whole entry, looked up): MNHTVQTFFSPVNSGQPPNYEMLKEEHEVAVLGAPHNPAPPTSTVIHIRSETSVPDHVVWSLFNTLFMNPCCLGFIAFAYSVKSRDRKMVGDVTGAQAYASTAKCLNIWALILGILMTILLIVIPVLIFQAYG
inactive: erlotinib -0.093 | [1] -0.031 | [3] 0.042 | [4] -0.041 | [5] 0.058 | [6] 0.118 | [7] -0.01 | [8] -0.016 | [9] -0.03
active: [2] -0.471

GATD1 (UniProt Q8NB37)
UniProt Q8NB37, sequence (Q8NB37 whole entry, looked up): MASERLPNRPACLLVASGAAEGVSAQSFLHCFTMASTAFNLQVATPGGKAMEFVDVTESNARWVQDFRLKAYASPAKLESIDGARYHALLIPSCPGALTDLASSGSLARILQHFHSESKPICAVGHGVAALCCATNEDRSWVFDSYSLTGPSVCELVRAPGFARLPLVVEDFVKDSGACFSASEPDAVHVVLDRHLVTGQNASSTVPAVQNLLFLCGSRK
inactive: erlotinib 0.028 | [1] -0.006 | [2] 0.111 | [3] -0.012 | [4] 0.057 | [5] 0.007 | [6] -0.01 | [7] 0.047 | [8] -0.006 | [9] 0.098
